# Measured values as given in the supplement of paper PMC11624193, “Coupling cellular drug-target engagement to downstream pharmacology with CeTEAM” (Nature Communications, 2024).
# Values joined by “and” are separate entries in the source; they are usually repeats but may differ in a detail not shown here. Equal values may be shown once. Where a name gives a salt, the structure may show the parent alone.
# Target: PARP1 L713F-nLuc biosensor (HCT116) (UniProt P09874)
# Assay: PARP1 L713F-nLuc/akaLuc ratio relative to DMSO control (biosensor stabilization) (fold change); higher = more PARP1 biosensor stabilization (target engagement / stabilizer), active = hit call of the paper
# Conditions: stock concentration (mM; final µM = stock mM x 1): 10; 24 h;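 active = log2 fold change beyond 2 SD from the library mean after excluding viability outliers; inactive = within 2 SD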
# PARP1 L713F-nLuc biosensor (HCT116), sequence (P09874 whole entry L713F, looked up): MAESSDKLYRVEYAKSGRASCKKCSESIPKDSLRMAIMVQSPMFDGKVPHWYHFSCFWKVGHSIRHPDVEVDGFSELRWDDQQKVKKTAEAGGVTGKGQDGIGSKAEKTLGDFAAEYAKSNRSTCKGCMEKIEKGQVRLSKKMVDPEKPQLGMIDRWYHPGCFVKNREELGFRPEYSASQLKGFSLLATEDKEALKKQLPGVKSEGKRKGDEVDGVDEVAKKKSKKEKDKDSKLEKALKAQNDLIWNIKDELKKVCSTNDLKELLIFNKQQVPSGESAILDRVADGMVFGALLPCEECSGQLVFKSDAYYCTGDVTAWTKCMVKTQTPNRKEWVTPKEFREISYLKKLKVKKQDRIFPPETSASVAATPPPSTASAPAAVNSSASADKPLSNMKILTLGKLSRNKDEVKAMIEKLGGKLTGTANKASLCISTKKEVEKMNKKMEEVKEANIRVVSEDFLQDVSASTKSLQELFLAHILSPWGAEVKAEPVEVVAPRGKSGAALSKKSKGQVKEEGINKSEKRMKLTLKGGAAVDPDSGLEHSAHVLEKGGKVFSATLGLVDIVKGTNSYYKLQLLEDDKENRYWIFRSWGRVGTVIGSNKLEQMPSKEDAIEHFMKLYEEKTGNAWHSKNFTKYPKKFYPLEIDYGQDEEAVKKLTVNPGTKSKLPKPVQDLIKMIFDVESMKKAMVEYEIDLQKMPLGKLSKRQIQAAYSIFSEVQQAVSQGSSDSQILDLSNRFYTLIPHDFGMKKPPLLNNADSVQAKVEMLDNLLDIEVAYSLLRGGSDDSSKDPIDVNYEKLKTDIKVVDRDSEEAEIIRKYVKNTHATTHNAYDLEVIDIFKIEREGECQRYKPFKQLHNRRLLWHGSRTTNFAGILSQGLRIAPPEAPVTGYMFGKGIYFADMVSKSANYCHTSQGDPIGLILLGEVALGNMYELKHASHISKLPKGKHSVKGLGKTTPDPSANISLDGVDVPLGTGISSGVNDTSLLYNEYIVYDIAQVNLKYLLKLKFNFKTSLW
row,Compound,PARP1 L713F-nLuc/akaLuc ratio
1,"O=C(c1ccc(F)c(F)c1Nc1ccc(I)cc1F)N1CC(O)([C@@H]2CCCCN2)C1 [Cobimetinib (GDC-0973, RG7420)]",0.687 (inactive)
2,CCN(c1cc(C#CCN2CCOCC2)cc(C(=O)NCc2c(C)cc(C)[nH]c2=O)c1C)[C@H]1CC[C@H](N(C)CCOC)CC1,1.57 (inactive) and 1.94 (inactive)
3,Cc1c(Cn2c(C)nc3c(C(=O)O)cc(N4CCOCC4)cc32)cccc1C(F)(F)F,1.38 (inactive)
4,"CO[C@H]1C[C@@H]2CC[C@@H](C)[C@@](O)(O2)C(=O)C(=O)N2CCCC[C@H]2C(=O)O[C@H]([C@H](C)C[C@@H]2CC[C@@H](OP(C)(C)=O)[C@H](OC)C2)CC(=O)[C@H](C)/C=C(\C)[C@@H](O)[C@@H](OC)C(=O)[C@H](C)C[C@H](C)/C=C/C=C/C=C/1C [Ridaforolimus (Deforolimus, MK-8669)]",1.7 (inactive)
5,CC(C)NC(=O)COc1cccc(-c2nc(Nc3ccc4[nH]ncc4c3)c3ccccc3n2)c1,0.38 (inactive)
6,C#Cc1cccc(Nc2ncnc3cc4c(cc23)OCCOCCOCCO4)c1 [Icotinib],0.808 (inactive)
7,C=CC(=O)Nc1cccc(Oc2nc(Nc3ccc(N4CCN(C)CC4)cc3)nc3ccsc23)c1,1.03 (inactive)
8,C[C@@H]1CCN(C(=O)CC#N)C[C@@H]1N(C)c1ncnc2[nH]ccc12 [Tofacitinib (citrate)],0.775 (inactive)
9,COc1cc([C@@H]2c3cc4c(cc3[C@@H](O[C@@H]3O[C@@H]5CO[C@@H](C)O[C@H]5[C@H](O)[C@H]3O)[C@H]3COC(=O)[C@H]23)OCO4)cc(OC)c1O [Etoposide],0.601 (inactive)
10,O=C(/C=C\n1cnc(-c2cc(C(F)(F)F)cc(C(F)(F)F)c2)n1)NNc1ccccn1 [Verdinexor (KPT-335)],0.35 (inactive)
11,COc1ccc(-c2c(-c3ccc(C#N)c(F)c3)nc(N3CCC(N)CC3)n(C)c2=O)cc1F [Pulrodemstat (benzenesulfonate)],1.26 (inactive)
12,CC1(C)C=Cc2cc(CCn3c4ccccc4c4ccccc43)cc(C=O)c2O1,1.78 (inactive)
13,CCCOc1ccn2c(C(C)=O)cc(-c3ccccc3S(C)(=O)=O)c2c1,0.733 (inactive)
14,N[C@H]1C(O)O[C@H](CO)[C@@H](O)[C@@H]1O (stereo partly drawn) [Glucosamine (hydrochloride)],1.15 (inactive)
15,COc1cc(N2CCN(C)CC2)ccc1Nc1nccc(-c2cn(C)c3cnccc23)n1,0.923 (inactive)
16,N#Cc1cccnc1N1CCN(C(=O)c2cccc(Cc3n[nH]c(=O)c4ccccc34)c2)CC1,2.72 (active)
17,CCCc1cc(C)[nH]c(=O)c1CNC(=O)c1cc(-c2ccc(N3CCN(C)CC3)nc2)nc2c1cnn2C(C)C,1.04 (inactive)
18,N#CCC1(n2cc(-c3ncnc4[nH]ccc34)cn2)CN(C2CCN(C(=O)c3ccnc(C(F)(F)F)c3F)CC2)C1 [Itacitinib],0.6 (inactive)
19,Nc1nc(OCc2ccc(CNC(=O)C(F)(F)F)cc2)c2[nH]cnc2n1 [PIN1 inhibitor API-1],1.38 (inactive)

row,Compound,PARP1 L713F-nLuc/akaLuc ratio
1,O=C(NCC1(c2nc(-c3ccccc3)cs2)CCOCC1)c1cccc(-c2noc(C(F)(F)F)n2)c1,0.465 (inactive)
2,CNCc1ccc(-c2cc3cc(F)cc(C(N)=O)c3o2)cc1 [Mefuparib (hydrochloride)],10.5 (active)
3,COc1cc(OC)cc(N(CCNC(C)C)c2ccc3ncc(-c4cnn(C)c4)nc3c2)c1,1.09 (inactive)
4,Cc1nc2sccn2c(=O)c1CCN1CCC(=C(c2ccccc2)c2ccc(F)cc2)CC1,1.01 (inactive)
5,O=C(CNC(=O)[C@H](COP(=O)(O)O)NC(=O)CCc1c[nH]c2ccccc12)NCCCCc1ccccc1,1.08 (inactive)
6,CN(C)[C@H]1CN(C2CCc3cccc(F)c32)C[C@@H]1c1ccc(N2CCN(S(C)(=O)=O)CC2)cc1 (stereo partly drawn),4.18 (active)
7,Nc1nc(=O)n(-c2cccc(-c3ccccc3)c2)cc1Cl [Bobcat339 (hydrochloride)],0.757 (inactive)
8,N[C@H]1C(O)O[C@H](CO)[C@@H](O)[C@@H]1O (stereo partly drawn) [Glucosamine],1.02 (inactive)
9,NC(=O)c1cnc2[nH]ccc2c1N[C@@H]1[C@@H]2CC3C[C@H]1C[C@@](O)(C3)C2,0.774 (inactive)
10,C#Cc1cccc(Nc2ncnc3cc(OCCOC)c(OCCOC)cc23)c1 [Erlotinib],0.565 (inactive)
11,CCCc1cc(C)[nH]c(=O)c1CNC(=O)c1cc(-c2ccc(N3CCN(C(C)C)CC3)nc2)cc2c1cnn2C(C)C,0.862 (inactive)
12,N#CC1(c2ccc(NC(=O)c3cccnc3NCc3ccncc3)cc2)CCCC1,0.967 (inactive)
13,COc1ccc(C(NC(=O)c2cnc(-c3cccnn3)[nH]c2=O)c2ccc(OC)cc2)cc1,0.884 (inactive)
14,NC(=O)c1ccc(I)c([N+](=O)[O-])c1 [Iniparib],1.12 (inactive)
15,Cc1cc(F)c(C(=O)Nc2cccc(-c3nncn3C(C)C)n2)cc1-n1cnc(C2CC2)c1 [Selonsertib (GS-4997)],0.908 (inactive)
16,Nc1nc2[nH]cnc2c(=S)[nH]1 [Thioguanine],1.03 (inactive)
17,COc1ccc2c(=O)c(-c3ccccc3)coc2c1 [7-Methoxyisoflavone],0.63 (inactive)
18,Cc1nc(=O)c2cc(CN(C)c3ccc(C(=O)N[C@@H](CCC(=O)O)C(=O)O)s3)ccc2[nH]1 [Raltitrexed],1.07 (inactive)
19,N#Cc1c(N2CCCC2)nc(N)c2c(N)nc(N3CCCC3)cc12,1.1 (inactive)
